Assay results reported in publication PMC10668032, “Altered binding affinity of SIX1-Q177R correlates with enhanced WNT5A and WNT pathway effector expression in Wilms tumor”.
The full ranking holds about 33,000 sequences; the median of “e-score” is about -0.053, and the highest 2% start at about 0.38. Many of the other results were omitted from the sample, so the highest values are more common in it than they were.

Target: T1, SIX1 homeodomain (reference allele) (human, UniProt Q15475 108-198)
T1 sequence: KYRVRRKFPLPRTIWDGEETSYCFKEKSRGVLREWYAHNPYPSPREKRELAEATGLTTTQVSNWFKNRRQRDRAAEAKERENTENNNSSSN
Assay: universal protein binding microarray; Universal all-10-mer PBM (8x60K, AMADID 030236), 300 nM GST-tagged protein, Alexa Fluor 488 anti-GST; buffer, salt, pH and temperature not stated (as in Berger); high values mean tight binding
Details: protein: ivt; tags: N-terminal GST; dsDNA, one strand shown
Summary of the method: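 Duplicate protein binding microarrays (universal 'all 10-mer', 8×60K format) were incubated with GST-tagged homeodomains at 300 nM final concentration. Binding was quantified as 8-mer E-scores with the Universal PBM Analysis Suite.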

Row | Sequence | binding signal [E-score]
1 | GAGATCCA | 0.332 ± 0.0213
2 | GAAATACC | 0.1851 ± 0.00123
3 | GACACCGC | 0.398 ± 0.0204
4 | ATCCCGGG | 0.345 ± 0.0141
5 | CTACACCC | 0.263 ± 0.044
6 | ACCACACC | 0.174 ± 0.038
7 | CGTTATAC | 0.204 ± 0.0355
8 | CGGGCTCA | 0.2 ± 0.0586
9 | GATAATGA | 0.174 ± 0.0154
10 | ATATCATG | 0.458 ± 0.0133
11 | AGGTGGAT | 0.305 ± 0.034
12 | AGTGTGAT | 0.247 ± 0.0427
13 | GACCTATC | 0.269 ± 0.00861
14 | CAGCGATA | 0.359 ± 0.0421
15 | CAGGATTA | 0.213 ± 0.0434
16 | TATCTTCA | 0.251 ± 0.0591
17 | CGATCCGC | 0.418 ± 0.0398
18 | GATCATGC | 0.242 ± 0.0641
19 | ACACCGCC | 0.321 ± 0.0533
20 | ATACATAG | 0.177 ± 0.0401
21 | GAGGTATC | 0.4767 ± 0.00464
22 | ACATATCA | 0.446 ± 0.0429

Row | Sequence | binding signal [E-score]
23 | CTGATCGC | 0.191 ± 0.0397
24 | ATCCCAGG | 0.246 ± 0.0889
25 | ATCCCCCA | 0.392 ± 0.0226
26 | GATCGCGC | 0.197 ± 0.0401
27 | ATAGATCC | 0.302 ± 0.00993
28 | ATCGTGCC | 0.192 ± 0.00267
29 | AGCGATCG | 0.211 ± 0.0392
30 | GATAGGGC | 0.285 ± 0.0546
31 | GTGATACA | 0.444 ± 0.0156
32 | CTGATCAC | 0.204 ± 0.0353
33 | CGATCCTA | 0.299 ± 0.00788
34 | CCGATCCG | 0.428 ± 0.0349
35 | AAACGTAT | 0.262 ± 0.0965
36 | CCATGATA | 0.376 ± 0.00711
37 | AGGTATAT | 0.357 ± 0.03
38 | GATCAACA | 0.281 ± 0.0353
39 | GATCGTAA | 0.216 ± 0.0203
40 | ATCCCGCG | 0.323 ± 0.0328
41 | ATTATAAT | 0.151 ± 0.0936
42 | ATCAGATG | 0.319 ± 0.0136
43 | CAATAATA | 0.223 ± 0.0513
44 | TCTCACCA | 0.259 ± 0.00728

Row | Sequence | binding signal [E-score]
45 | TATCCTAA | 0.238 ± 0.0642
46 | AAGTATCA | 0.461 ± 0.0304
47 | ATACTTCG | 0.304 ± 0.058
48 | ATCCATAC | 0.31 ± 0.0347
49 | GGGGATCA | 0.4469 ± 0.0011
50 | AGATATGG | 0.335 ± 0.0142
51 | ATAGCTAT | 0.27 ± 0.0878
52 | AGGTTTAT | 0.199 ± 0.0561
53 | AGGGATCA | 0.4493 ± 0.00351
54 | CAATACCG | 0.354 ± 0.0156
55 | GATTATGA | 0.205 ± 0.0352
56 | GAGATCGA | 0.271 ± 0.0142
57 | AATATATC | 0.343 ± 0.0593
58 | AGATATCT | 0.385 ± 0.082
59 | CTCCTATC | 0.2712 ± 0.00126
60 | GAGAGATC | 0.286 ± 0.00645
61 | ATACACTG | 0.338 ± 0.00871
62 | CTAGATAG | 0.197 ± 0.0328
63 | CTATGATC | 0.302 ± 0.0116
64 | GGATCCTA | 0.377 ± 0.0205
65 | CACACCAG | 0.156 ± 0.0892
66 | CTATACTA | 0.168 ± 0.0897

Row | Sequence | binding signal [E-score]
67 | GTATTGCA | 0.169 ± 0.0405
68 | AGGATCCG | 0.308 ± 0.0272
69 | CGTGGATA | 0.362 ± 0.0371
70 | GACGATCC | 0.387 ± 0.0391
71 | AAGGATCT | 0.267 ± 0.029
72 | CCCGATAG | 0.205 ± 0.0789
73 | ATCAAACC | 0.261 ± 0.00716
74 | TCCGATAA | 0.223 ± 0.0291
75 | AGGTGTTA | 0.203 ± 0.0687
76 | AGTATCCC | 0.412 ± 0.00869
77 | ATCGCCGA | 0.19 ± 0.0306
78 | GGATATAC | 0.406 ± 0.0168
79 | AGGGATTA | 0.305 ± 0.032
80 | GCATCGGA | 0.161 ± 0.101
81 | AAGCGATC | 0.239 ± 0.00546
82 | ACACCGGG | 0.301 ± 0.000651
83 | CATACAGA | 0.196 ± 0.0391
84 | ATCACATC | 0.284 ± 0.0264
85 | AGAGTATC | 0.465 ± 0.0179
86 | CGATGACA | 0.18 ± 0.00711
87 | AAGGGATT | 0.188 ± 0.061
88 | ATTGGGGG | 0.152 ± 0.0367
